Measurements taken from PubChem BioAssay (NCATS).
Values joined by “and” are separate entries in the source; they are usually repeats but may differ in a detail not shown here. Identical values can stand only once. Results filed as inconclusive are left out. Active and inactive are the calls of the source. Unless noted, the call rests on the fitted dose curve; in most records, active means well fitted curve in the direction sought with a large enough effect; inconclusive means small, poorly fitted or top-dose-only effect, or another doubt; inactive means no such curve, though single readings can be large; an effect the other way counts as inactive or inconclusive.

What was measured:
[1] = Primary qHTS for inhibitors of nuclear receptor binding SET domain protein 2 (NSD2) in an isogenic RCH-ACV NSD2 p.E1099K mutant (9B) (AID 1645876); further: nearly all actives have a fitted effect of over 70% in size; further: potency means the concentration at half of the fitted maximal effect; on activity change, negative = viability loss: on the % scale 0 is the no-effect control and ±100 the full control effect
[2] = Primary qHTS for inhibitors of nuclear receptor binding SET domain protein 2 (NSD2) in an RCH-ACV wild type WT cells (2C) (AID 1645877); further: nearly all actives have a fitted effect of over 70% in size; further: potency means the concentration at half of the fitted maximal effect
[3] = biological target: Catechol O-methyltransferase (Homo sapiens) (UniProt P21964); assay: Confirmatory Screen for Target Class Profiling of Small Molecule Inhibitors of Methyltransferases (AID 1745852; calls by dose curve; further: potency means the concentration at half of the fitted maximal effect; on activity change, negative = inhibition: on the % scale 0 is the no-effect control and ±100 the full control effect); conditions: MTase-Glo luminescence, SAH detection, recombinant enzyme; measured here: COMT max response; stronger effect = lower value
[4] = biological target: Guanidinoacetate N-methyltransferase (Homo sapiens) (UniProt Q14353); assay: as above; conditions: activity change, negative = inhibition: at 57.3 µM (top of the series) unless noted
[5] = biological target: Nicotinamide N-methyltransferase (Homo sapiens) (UniProt P40261); assay: as above; conditions: MTase-Glo luminescence, SAH detection, recombinant enzyme; measured here: NNMT max response; stronger effect = lower value
[6] = biological target: Phenylethanolamine N-methyltransferase (Homo sapiens) (UniProt P11086); assay: as above; conditions: MTase-Glo luminescence, SAH detection, recombinant enzyme; measured here: PNMT max response; stronger effect = lower value
[7] = biological target: Rap guanine nucleotide exchange factor 3 (Homo sapiens) (UniProt O95398); assay: Confirmatory qHTS for agonist of cAMP-regulated guanine nucleotide exchange factor 3 (EPAC1) (AID 1645881);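 further: EPAC1 catalysed release of BODIPY-GDP from Rap1B seen as fluorescence loss; 100% = effect of cAMP agonist control; nearly all actives have a fitted effect of over 75% in size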
[8] = biological target: Rap guanine nucleotide exchange factor 4 (Homo sapiens) (UniProt Q8WZA2); assay: Confirmatory qHTS for agonist of cAMP-regulated guanine nucleotide exchange factor 4 (EPAC2) (AID 1645884);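 further: nucleotide exchange releases bodipy-GDP from Rap1 and this lowers its fluorescence; on the % scale 0 is the no-effect control and ±100 the full control effect; nearly all actives have a fitted effect of over 65% in size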
[9] = biological target: Rap guanine nucleotide exchange factor 4 (Homo sapiens) (UniProt Q8WZA2); assay: Confirmatory qHTS for antagonist of cAMP-regulated guanine nucleotide exchange factor 4 (EPAC2) (AID 1645885); further: nearly all actives have a fitted effect of over 25% in size
[10] = biological target: Rap guanine nucleotide exchange factor 3 (Homo sapiens) (UniProt O95398); assay: Counterscreen qHTS for antagonist of cAMP-regulated guanine nucleotide exchange factor 3 (EPAC1) (AID 1645888);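 further: fluorescence loss as bound BODIPY-GDP is released from Rap1B; % of control where 0% means no effect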
Outline: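 Rap1B-BODIPY-GDP 250 nM + GDP 50 uM; cpds 7-pt, final 9.74 nM–152 uM (activator mode) or from 7.32 nM upwards (inhibitor mode); RT; FI 480/540 nm at 5 and 30 min, then ± cAMP, reread.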

[11] = NCATS anti-infectives library activity on HEK293 viability as a counter-qHTS vs the C. elegans viability qHTS (AID 1745854); further: on the % scale 0 is the no-effect control and ±100 the full control effect
Outline: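 HEK293 cells, 1500 per well, exposed 24 hr at 37C in 5% CO2 to compounds in a 1:5 titration, up to 41.7 uM final. Viability read as CellTiter-Glo luminescence after 10 min at room temperature.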

[12] = Viability counterscreen for antagonist of constitutive androstane receptor (CAR) against the NCATS DSHEA and TCM libraries (AID 1794837);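 further: compound exposure lasted 24 h before viability reading; 0% is about no effect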
Outline: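 HepG2-CYP2B6-hCAR cells (2,500/well) were allowed to attach for 5 h, then exposed to compounds with 48 uM CITCO for 24 h at 37C. Viability was read by CellTiter-Fluor fluorescence after 1 h.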

[13] = Viability counterscreen for agonist of constitutive androstane receptor (CAR) against the NCATS DSHEA and TCM libraries (AID 1794838); further: 0% is about no effect
Outline: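 HepG2-CYP2B6-hCAR cells (2,500/well) attached 5 h, then got compounds plus 0.75 uM PK11195 final. After 24 h at 37C, viability read by CellTiter-Fluor fluorescence (Ex/Em 405/540 nm).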

[14] = biological target: Nuclear receptor subfamily 1 group I member 3 (Homo sapiens) (UniProt Q14994); assay: Primary qHTS for agonist of constitutive androstane receptor (CAR) against the NCATS DSHEA and TCM libraries (AID 1794839);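 further: HepG2 cells expressing human CAR with a CYP2B6 reporter plus PK11195 antagonist; 0% is about no effect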
Outline: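 HepG2-CYP2B6-hCAR cells (2,500/well) were attached for 5 h, then treated for 24 h at 37 °C with compounds plus 0.75 µM PK11195. Luciferase luminescence (ONE-Glo) was read, with CellTiter-Fluor viability (Ex/Em 405/540 nm).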

[15] = NCATS anti-infectives library activity on the primary C. elegans qHTS viability assay (AID 1745855; calls by dose curve); conditions: C. elegans worm area imaging, day 7; at 41.8 µM (top of the series)
Outline: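 Viability is taken from GFP fluorescence of PE254-GFP-FLuc C. elegans imaged by laser cytometry over 7 days. Ten L1 worms per well grow at 21 °C on TOP10 E. coli capsules with titrated compound; levamisole marks toxicity.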

Catechol O-methyltransferase (Homo sapiens), sequence (P21964 whole entry, looked up): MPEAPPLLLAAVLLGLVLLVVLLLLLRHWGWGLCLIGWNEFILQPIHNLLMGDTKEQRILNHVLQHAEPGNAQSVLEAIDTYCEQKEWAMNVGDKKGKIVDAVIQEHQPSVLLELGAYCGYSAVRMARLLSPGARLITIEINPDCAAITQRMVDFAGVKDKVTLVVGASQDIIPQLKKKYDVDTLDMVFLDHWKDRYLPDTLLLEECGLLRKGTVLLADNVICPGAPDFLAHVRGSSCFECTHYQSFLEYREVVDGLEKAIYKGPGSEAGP
Nicotinamide N-methyltransferase (Homo sapiens), sequence (P40261 whole entry, looked up): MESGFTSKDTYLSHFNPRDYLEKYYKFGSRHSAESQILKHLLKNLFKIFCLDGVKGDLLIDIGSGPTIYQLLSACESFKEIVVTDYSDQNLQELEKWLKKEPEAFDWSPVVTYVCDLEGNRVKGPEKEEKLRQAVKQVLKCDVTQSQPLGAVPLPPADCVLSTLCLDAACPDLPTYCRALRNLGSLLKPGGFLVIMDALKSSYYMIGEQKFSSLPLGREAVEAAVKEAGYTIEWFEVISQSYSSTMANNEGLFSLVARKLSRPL
Phenylethanolamine N-methyltransferase (Homo sapiens), sequence (P11086 whole entry, looked up): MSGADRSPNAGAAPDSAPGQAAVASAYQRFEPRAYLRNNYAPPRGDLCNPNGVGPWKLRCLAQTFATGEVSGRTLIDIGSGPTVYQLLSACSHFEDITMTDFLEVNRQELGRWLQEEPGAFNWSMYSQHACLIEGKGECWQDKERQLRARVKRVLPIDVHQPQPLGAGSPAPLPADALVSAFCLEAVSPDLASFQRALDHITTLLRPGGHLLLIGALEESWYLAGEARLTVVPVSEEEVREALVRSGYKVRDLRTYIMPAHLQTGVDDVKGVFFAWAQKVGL
Rap guanine nucleotide exchange factor 3 (Homo sapiens), sequence (O95398 whole entry, looked up): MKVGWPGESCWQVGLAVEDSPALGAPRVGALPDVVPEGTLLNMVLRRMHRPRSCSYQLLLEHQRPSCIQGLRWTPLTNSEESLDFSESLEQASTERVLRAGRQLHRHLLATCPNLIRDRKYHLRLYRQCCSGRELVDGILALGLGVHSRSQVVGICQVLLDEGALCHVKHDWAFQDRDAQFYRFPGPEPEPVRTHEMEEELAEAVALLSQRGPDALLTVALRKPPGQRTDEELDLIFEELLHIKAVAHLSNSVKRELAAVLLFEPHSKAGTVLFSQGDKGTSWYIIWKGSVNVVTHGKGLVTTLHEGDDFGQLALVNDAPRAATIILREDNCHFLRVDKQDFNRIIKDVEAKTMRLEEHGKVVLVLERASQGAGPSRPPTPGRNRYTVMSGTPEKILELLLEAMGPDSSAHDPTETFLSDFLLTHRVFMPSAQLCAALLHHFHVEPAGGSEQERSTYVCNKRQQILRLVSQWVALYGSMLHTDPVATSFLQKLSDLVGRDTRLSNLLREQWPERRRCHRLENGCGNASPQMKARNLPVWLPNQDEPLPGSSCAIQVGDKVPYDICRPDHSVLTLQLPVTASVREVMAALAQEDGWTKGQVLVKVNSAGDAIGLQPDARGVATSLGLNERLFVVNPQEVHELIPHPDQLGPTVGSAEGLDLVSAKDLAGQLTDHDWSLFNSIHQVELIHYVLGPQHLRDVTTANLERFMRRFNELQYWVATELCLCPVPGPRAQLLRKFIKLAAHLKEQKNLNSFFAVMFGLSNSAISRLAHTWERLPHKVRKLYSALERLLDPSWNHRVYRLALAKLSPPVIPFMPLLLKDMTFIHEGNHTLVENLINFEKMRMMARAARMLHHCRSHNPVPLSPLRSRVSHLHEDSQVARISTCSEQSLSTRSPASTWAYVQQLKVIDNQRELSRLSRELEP
Rap guanine nucleotide exchange factor 4 (Homo sapiens), sequence (Q8WZA2 whole entry, looked up): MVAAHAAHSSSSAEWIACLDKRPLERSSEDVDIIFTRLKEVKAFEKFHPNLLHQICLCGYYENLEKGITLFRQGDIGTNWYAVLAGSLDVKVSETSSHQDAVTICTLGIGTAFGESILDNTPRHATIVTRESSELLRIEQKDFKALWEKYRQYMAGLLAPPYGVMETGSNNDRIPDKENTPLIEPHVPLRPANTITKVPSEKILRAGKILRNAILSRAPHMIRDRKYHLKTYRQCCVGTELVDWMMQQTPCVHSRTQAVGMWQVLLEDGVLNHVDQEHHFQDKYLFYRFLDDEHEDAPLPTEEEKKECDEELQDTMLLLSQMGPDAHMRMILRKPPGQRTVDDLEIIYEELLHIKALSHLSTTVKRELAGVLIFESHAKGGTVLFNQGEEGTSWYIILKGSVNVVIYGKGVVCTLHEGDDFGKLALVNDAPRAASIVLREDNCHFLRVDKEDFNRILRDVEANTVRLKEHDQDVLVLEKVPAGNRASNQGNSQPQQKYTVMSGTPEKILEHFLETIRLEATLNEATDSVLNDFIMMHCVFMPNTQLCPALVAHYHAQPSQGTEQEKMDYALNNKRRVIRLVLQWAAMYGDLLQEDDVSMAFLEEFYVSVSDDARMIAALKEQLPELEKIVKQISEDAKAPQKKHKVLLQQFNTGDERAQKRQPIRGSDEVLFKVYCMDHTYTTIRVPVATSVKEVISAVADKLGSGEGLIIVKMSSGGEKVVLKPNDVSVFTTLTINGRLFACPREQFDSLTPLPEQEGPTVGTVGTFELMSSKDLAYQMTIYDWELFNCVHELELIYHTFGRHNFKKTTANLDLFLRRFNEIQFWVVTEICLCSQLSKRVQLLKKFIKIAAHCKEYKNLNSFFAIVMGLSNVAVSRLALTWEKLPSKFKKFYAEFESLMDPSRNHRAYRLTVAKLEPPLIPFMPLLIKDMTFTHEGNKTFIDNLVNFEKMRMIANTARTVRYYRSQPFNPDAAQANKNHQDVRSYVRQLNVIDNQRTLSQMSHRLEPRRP
Nuclear receptor subfamily 1 group I member 3 (Homo sapiens), sequence (Q14994 whole entry, looked up): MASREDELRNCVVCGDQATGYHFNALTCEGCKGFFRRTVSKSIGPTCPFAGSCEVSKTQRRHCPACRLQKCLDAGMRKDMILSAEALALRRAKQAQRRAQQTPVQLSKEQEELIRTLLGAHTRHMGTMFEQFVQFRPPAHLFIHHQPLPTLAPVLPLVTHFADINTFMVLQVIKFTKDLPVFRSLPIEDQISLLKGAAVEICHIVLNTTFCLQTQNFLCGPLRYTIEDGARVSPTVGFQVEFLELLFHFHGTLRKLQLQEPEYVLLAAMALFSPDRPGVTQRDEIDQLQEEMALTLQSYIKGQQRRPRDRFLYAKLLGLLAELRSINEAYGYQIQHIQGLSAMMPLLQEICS

Compound: C[C@@H]1O[C@@H](O[C@H]2[C@H](OC(=O)C34CCC(C)(C)CC3C3=CCC5C6(C)CC(O)C(O[C@@H]7O[C@H](CO)[C@@H](O)[C@H](O)[C@H]7O)C(C)(C(=O)O)C6CCC5(C)C3(CO)CC4)O[C@H](C)[C@H](O)[C@@H]2O)[C@H](O)[C@H](O)[C@H]1O[C@@H]1OC[C@@H](O)[C@H](O)[C@H]1O (stereo partly specified)
- activity change, negative = viability loss [1]: 3.3% [at 9.23 µM] (inactive)
- outcome [2]: inactive [at 9.23 µM]
- activity [3]: -46%
- activity change, negative = inhibition [4]: -4.58% [at 19.1 µM]
- activity [5]: -3.41%
- activity [6]: -2.81%

Compound: OC[C@H]1O[C@@H](Oc2ccc(O)c3cccc(O)c23)[C@H](O)[C@@H](O)[C@@H]1O
- activity [3]: -82.3%
- Potency [4]: 16.8 µM (active)
- activity [5]: -18.4%
- activity [6]: -70.9%

Compound: CC(C)(C)NC(=O)[C@@H]1C[C@@H]2CCCC[C@@H]2CN1C[C@@H](O)[C@H](Cc1ccccc1)NC(=O)[C@H](CC(N)=O)NC(=O)c1ccc2ccccc2n1
- outcome [7]: inactive
- outcome [8]: inactive
- Potency [9]: inactive
- outcome [10]: inactive

Compound: CC(=O)O[C@@H]1[C@H]2[C@@H](OC(=O)c3ccccc3)[C@@H](C)C[C@]2(O)[C@H](OC(C)=O)[C@@]2(C)[C@@H]3CC(C)(C)C(=O)[C@]3(OC(C)=O)C[C@@]12C
- Potency [2]: inactive

Compound: C[C@@H]1CC[C@]2(C)C3(C)CC[C@@]2(OC3=O)[C@@]12C[C@H](c1ccoc1)OC2=O
- Potency [2]: inactive

Compound: O=C(O)C[C@H](O)C[C@H](O)/C=C/c1c(C2CC2)nc2ccccc2c1-c1ccc(F)cc1
- Potency [1]: 1.83 µM (active) and 1.18 µM (active)
- Potency [2]: 1.83 µM (active) and 934 nM (active)
- outcome [11]: inactive

Compound: NCCOCCOCCNC(=O)Cc1ccc(Nc2nc(NCc3ccc(F)cc3)nc(NCC3CCCCC3)n2)cc1
- Potency [2]: 16.3 µM (active)

Compound: COc1cc(/C=C/c2cc(O)cc(O[C@@H]3O[C@H](CO)[C@@H](O)[C@H](O)[C@H]3O)c2)ccc1O
- activity [3]: -45%
- activity change, negative = inhibition [4]: 0.569% [at 29.8 µM]
- activity [5]: -2.24%
- activity [6]: 1.65%

Compound: CCCOc1ccn2c(C(C)=O)cc(-c3ccccc3S(C)(=O)=O)c2c1
- Potency [2]: 18.6 µM (active)

Compound: OC[C@H]1O[C@@H](Oc2cc(O)cc(-c3cc4ccc(O)cc4o3)c2)[C@H](O)[C@@H](O)[C@@H]1O
- Potency [2]: inactive

Compound: CC(C)(O)CNc1nc(Nc2ccnc(C(F)(F)F)c2)nc(-c2cccc(C(F)(F)F)n2)n1
- Potency [1]: 20.9 µM (active)
- Potency [2]: 20.9 µM (active)
- outcome [11]: inactive

Compound: CC1=C(/C=C/C(C)=C/C=C/C(C)=C/CO)C(C)(C)CCC1
- outcome [12]: inactive
- outcome [13]: inactive

Compound: CC(C)C(=O)OCC(=O)[C@@]12O[C@H](C3CCCCC3)O[C@@H]1C[C@H]1[C@@H]3CCC4=CC(=O)C=C[C@]4(C)[C@H]3[C@@H](O)C[C@@]12C
- Potency [2]: 0.0209 µM (active)

Compound: C[C@H]1[C@H](C)CC[C@]2(C(=O)O)CC[C@]3(C)C(=CC[C@@H]4[C@@]5(C)C[C@@H](O)[C@H](O)[C@@](C)(CO)[C@@H]5CC[C@]43C)[C@H]12
- Potency [1]: inactive
- Potency [2]: inactive
- outcome [12]: inactive
- outcome [13]: inactive
- outcome [14]: inactive

Compound: COc1cc(/C=C/C(=O)OC2CC(OC(C)=O)C(OC(C)=O)C3C2CCC2C(=O)OC(c4ccoc4)CC23C)ccc1O[C@@H]1O[C@H](CO)[C@@H](O)[C@H](O)[C@H]1O (stereo partly specified)
- Potency [2]: inactive

Compound: Nc1c(Br)cc(Br)cc1CNC1CCC(O)CC1 (stereo unspecified)
- Potency [2]: inactive

Compound: CC(C)(O)/C=C1/C(=O)C(C)(C)C(=O)C(C)(C)C1(O)O[C@@H]1O[C@H](COC(=O)c2cc(O)c(O)c(O)c2)[C@@H](O)[C@H](O)[C@H]1O (stereo partly specified)
- Potency [1]: inactive
- Potency [2]: inactive
- activity [3]: -56.9%
- activity change, negative = inhibition [4]: -2.31% [at 19.1 µM]
- activity [5]: -1.53%
- activity [6]: -0.785%

Compound: OC[C@H]1O[C@@H](Oc2cc(O)cc(/C=C/c3ccc(O)cc3)c2)[C@H](O)[C@@H](O)[C@@H]1O
- outcome [11]: inactive

Compound: N[C@H]1C[C@H]1c1ccc(-c2cccc(O)c2)cc1
- Potency [1]: inactive
- Potency [2]: inactive
- outcome [11]: inactive
- outcome [15]: inactive

Compound: CC1=CC(=O)C2C(C)(C)CCCC2(C)C12CCC1(COC(=O)C1)O2 (stereo unspecified)
- activity [3]: -85.5%
- activity change, negative = inhibition [4]: 2.41%
- activity [5]: -1.78%
- activity [6]: 3.04%

Compound: OC1COC(OCC2OC(OCCc3ccccc3)C(O)C(O)C2O)C(O)C1O (stereo unspecified)
- Potency [1]: inactive
- Potency [2]: inactive
- activity [3]: -64.8%
- activity change, negative = inhibition [4]: 0% [at 29.8 µM]
- activity [5]: 0%
- activity [6]: 0%

Compound: COc1cc(C(O)C(CO)Oc2ccc(CCCO[C@@H]3O[C@@H](C)[C@H](O)[C@@H](O)[C@H]3O)cc2OC)ccc1O (stereo partly specified)
- Potency [1]: inactive
- Potency [2]: inactive
- activity [3]: -72.8%
- activity change, negative = inhibition [4]: -3.44% [at 29.8 µM]
- activity [5]: -3.89%
- activity [6]: -4.24%
